From PubChem BioAssay
Mtb bLac sens = beta-lactam sensitization of Mtb H37Rv. actives 0.27% (n = 330,000). M. tuberculosis H37Rv growth with meropenem, percent inhibition. inhibition, % at 25 µM. AID 434955; call rule not given here;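 also: growth measured after seven days incubation then overnight dye step; 0% = bacteria only wells and 100% = bacteria with antibiotic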
UGM FP inh = inhibitors of M. tuberculosis UDP-galactopyranose mutase; inhibition, % at 10 µM; P9WIQ1; actives 0.06% (n = 320,000); purified UGM, fluorescence polarization probe displacement; AID 504406; in the data active = inhibition above about 10%, passing the limit was not always enough
GDH-TPI inh = GDH-TPI coupled enzyme inhibition counter-screen | GDH-TPI coupled enzyme counterscreen, NADH absorbance | inhibition, % at 4.8 µM | actives 1.2% (n = 360,000) | AID 588335; in the data active = inhibition above about 30%;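 also: 0% = DMSO wells and 100% = wells lacking the enzyme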
Mtb FBA inh = inhibits M. tuberculosis FBA enzyme; actives 2.3% (n = 360,000); P9WQA3; AID 588726; purified M. tuberculosis FBA, fluorescence read-out; inhibition, % at 1 µM; in the data active = inhibition above about 27%;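 also: 0% = vehicle and 100% = reference inhibitor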
Target sequence (P9WQA3 whole entry, looked up): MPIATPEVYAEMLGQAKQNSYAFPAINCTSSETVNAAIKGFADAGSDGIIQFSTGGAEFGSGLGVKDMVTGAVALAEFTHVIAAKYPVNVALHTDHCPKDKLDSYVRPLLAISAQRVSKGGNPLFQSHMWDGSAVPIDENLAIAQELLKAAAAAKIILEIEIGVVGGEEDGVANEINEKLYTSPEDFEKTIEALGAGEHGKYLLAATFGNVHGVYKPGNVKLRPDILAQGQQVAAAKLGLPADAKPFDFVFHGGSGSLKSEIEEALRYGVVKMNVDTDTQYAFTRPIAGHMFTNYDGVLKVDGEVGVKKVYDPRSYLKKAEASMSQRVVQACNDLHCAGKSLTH
Rv3671c inh = inhibits the M. tuberculosis serine protease Rv3671c | P9WHR9 | inhibition, % at 5.96 µM | actives 0.048% (n = 320,000) | AID 2606; in the data active = inhibition above about 38%;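 also: extracellular domain of Rv3671c used as enzyme; 0% = enzyme with DMSO and 100% = no enzyme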
* marks the source's active call; other numbers are inactive results; x = no result shown; + = active, no number. An excerpt weighted towards active compounds, which were near 3.5% of everything screened.

SMILES	Mtb bLac sens	UGM FP inh	GDH-TPI inh	Mtb FBA inh	Rv3671c inh
COCCN1C(=O)NC(=O)/C(=C\c2ccc(F)cc2)C1=O	3	-4	-2	-4	-9
Cc1c(N(C(=O)c2ccccn2)C2(C(=O)NC3CCCCC3)CCCCC2)c(=O)n(-c2ccccc2)n1C	-10	-2	8	4	-3
COc1cc(/C=N/NC2=NS(=O)(=O)c3ccccc32)cc(OC)c1OC	11	2	12	-3	-1
O=C1NC(=O)N(Cc2ccc(F)cc2)C(=O)/C1=C\c1ccc(N2CCCC2)cc1	-1	-2	33*	0	-24
Cc1cc(C)nc(NC(=O)c2cnc3sccn3c2=O)n1	0	-2	46*	4	4
CCC(C)NS(=O)(=O)c1ccc(S(=O)(=O)N2CC=C(c3ccc(F)cc3)CC2)cc1 (stereo not drawn)	9	0	-3	-1	-6
COc1ccccc1CNC(=O)c1ccc2nc3[nH]c4ccccc4c3nc2c1	10	0	40*	0	-56
CCNc1cc2oc(=O)c(CN3CCOCC3)c(C)c2cc1C	-9	0	20	+	1
CC(C)N(Cc1c(O)ccc2c(=O)c(-c3ccc(Cl)cc3)coc12)C(C)C	5	-1	6	7	-6
CN1CCN(C(=O)/C(=C/c2cn(C)c3ccccc23)NC(=O)c2ccccc2)CC1	6	2	25	-11	-5
CCOC(=O)C1CCCN(CC(=O)Nc2nccs2)C1 (stereo not drawn)	-6	4	-2	-3	-10
Cc1cccc(NS(=O)(=O)c2ccc3c(c2)NC(=O)CO3)c1C	7	0	0	5	4
O=C(c1cc2cc([N+](=O)[O-])ccc2oc1=O)N1CCN(C2CCCCC2)CC1	6	0	3	-6	1
COc1ccc(C2C=C(c3ccccc3)Nc3nnnn32)cc1 (stereo not drawn)	9	-3	7	9	-1
CN(C)c1ccc(/C=N/N=C2/SC(CC(=O)O)C(=O)N2c2ccc(O)cc2)cc1 (stereo not drawn)	1	4	21	21	-2
[NH-]c1ncnc2c1N=C[N+]2=CC=CCO	3	-1	7	5	x
Cc1cc(C(=O)N/N=C/c2cccn2C)no1	3	1	31*	0	0
CCOC(=O)C(=COC(=O)c1ccccc1)NC(=O)Cc1ccccc1	x	x	-4	-1	x
Nc1ncc([N+](=O)[O-])cc1Br	-5	-1	52*	0	8
COc1ccc(C(=O)COC(=O)CCC(=O)Nc2ccc(C(C)=O)cc2)cc1	-6	-3	7	+	-9
CCCC(=O)Nc1ccc(-c2cn3cccnc3n2)cc1	-7	-2	18	+	7
O=C1NC(=O)N(c2ccccc2)C(=O)/C1=C/c1coc2ccc(O)cc2c1=O	-3	3	31*	-1	-2
CC(=O)Nc1ccc2ccc3cccc4ccc1c2c34	8	1	34*	18	-1
CC(C)(C)c1cc[n+](-c2[nH]c(=O)sc2/C=N/N=C(\[O-])c2cccnc2)cc1	-4	-1	32*	-3	-9
CN1C(=O)NC(c2ccc(O)cc2)C(C(=O)c2cccs2)C1(O)C(F)(F)F (stereo not drawn)	-1	1	43*	-4	4
SMILES	Mtb bLac sens	UGM FP inh	GDH-TPI inh	Mtb FBA inh	Rv3671c inh
N#C/C(=C/Nc1ccccc1)c1ccsc1	4	1	34*	-2	0
Cn1ccnc1SCC(=O)Nc1ccc(Br)cc1C(F)(F)F	-13	-3	-3	-1	-4
O=C(NCC1CCCO1)C1CCC(N2C(=O)c3ccccc3C2=O)CC1 (stereo not drawn)	5	0	4	1	-8
O=C(CN(C(=O)CCC(=O)Nc1ccccn1)C1CCCC1)NCc1ccccc1	-2	3	4	-3	7
CCOc1ccc2nc(SCC3CC3(Cl)Cl)[nH]c2c1 (stereo not drawn)	-2	0	5	-2	-6
COc1cc(N2N=C(c3ccccc3)CC2c2ccccc2)c(C=O)cc1C=O (stereo not drawn)	-2	0	20	-1	2
C=CCc1c(C)nc(C)nc1N/N=C/c1ccc(N(C)C)cc1	55	4	50*	13	4
C[C@]12c3[nH]c4cc(-c5ccco5)ccc4c3CCN1C(=O)[C@@H](CC(=O)NCC13CC4CC(CC(C4)C1)C3)C[C@@H]2C(=O)N1CCOCC1	x	x	9	15	x
O=C(/C=C\Nc1ccccn1)c1ccc(Cl)cc1	6	0	31*	1	-7
COc1ccc(N(CC(=O)NC2CCCCC2)C(=O)c2ccc(C)s2)cc1OC	-4	1	5	0	2
CCOC(=O)c1c(C)n(C)c2ccc(OC(=O)c3ccco3)cc12	32	2	6	1	-7
C=CCn1c(C)nnc1SCC(=O)Nc1oc(C)c2c(C)n[nH]c(=O)c12	1	-1	9	3	-4
CCOC(=O)CCc1c(C)c2ccc3c(c2oc1=O)CN(CCCO)CO3	-3	-2	14	+	-7
N/C(=N\[N+](=O)[O-])N/N=C/c1ccc(O)cc1	-1	1	37*	0	-1
CCc1[nH]nc(C(=O)N2CCCC(C(=O)c3cccc(OC(C)C)c3)C2)c1C (stereo not drawn)	-2	0	-4	164*	-5
CCN1CCSc2ccc(C(=O)Nc3ccc(NC(C)=O)cc3)cc21	18	-4	15	7	2
COCCNC(=O)c1cccc(OC2CCN(Cc3ccc(F)cc3OC)CC2)c1	2	-1	-1	0	-1
O=C(O)c1cc(NN=Nc2ccc(Br)cc2)cc([N+](=O)[O-])c1	19	-1	31*	-1	-1
O=C(COC(=O)c1cc(-c2cccs2)nc2ccccc12)NCc1ccco1	-3	-1	8	45*	-19
FC(F)(F)c1nc2nc(Cl)c(Cl)nc2[nH]1	x	x	26	5	x
CC(=O)Nc1sc(N/N=C/c2ccc(O)cc2)nc1-c1ccc(C)cc1	89	2	35*	5	4
COc1ccc(OC)c(/C=N/Nc2cc(C)nc(N3CCOCC3)n2)c1	-1	1	21	5	2
O=C(NCC1CCCO1)c1cccc2c1C(=O)c1ccc(N3CCC(Cc4ccccc4)CC3)cc1S2(=O)=O (stereo not drawn)	3	19*	-9	-11	-7
O=C(N/N=C\c1c[nH]c2ccccc12)c1ccc(O)cc1	1	0	32*	0	x
O=C(NN=Cc1ccc(O)cc1)C(=O)NN=Cc1ccc(O)cc1	x	x	68*	-7	x
O=C(OCC(=O)N(CCc1ccccc1)Cc1ccccc1)c1ccccc1O	91	3	7	8	-4
CCOC(=O)c1cc(OC)c2cccc(CN3CCC(C)(C(=O)NCCOC)C3)c2c1 (stereo not drawn)	x	x	20	28*	x
Cc1ccc(C(=O)NCc2ccc3c(c2)OCO3)c(Cl)c1	x	x	6	4	x
Cc1nc2c(C#N)cnn2c2c1CCN(Cc1ccccc1)N2C	-7	1	44*	7	-6
